This passage reports growth results from PubChem BioAssay (NCI).

Where “and” joins values, the source holds several entries; their conditions need not be identical. Identical values can stand only once. Compounds without any hit were thinned out: in the full panel of roughly 83,000, 20% have a hit.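 Testing used 96-well plates and a 48-hour single-concentration exposure. Example: -40 means 40% of the starting cells died.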 Unmarked numbers belong to inactive results. Calls of active or inactive are those of the source. Rule for the calls: active = growth percent below 10; inactive = the rest.

The assay has as its system MDA-MB-468 breast. Kind of assay: NCI-60 one-dose screen, 48 h (100 = growth as untreated, 0 = no growth, -100 = all killed). The settings on record: 10 µM unless noted.
Turning to `O=[N+]([O-])c1c(Cl)cc(Cl)c([N+](=O)[O-])c1Cl`, the growth was 15%.

As to `O=C(O)c1cc(Cc2ccc(O)c(C(=O)O)c2)ccc1O` (tested in a mixture with another compound), the growth was -46.8% (active). The value for `Nc1c(F)cc(-c2nc3cc(F)ccc3[se]2)cc1Br` was -35.4% (active); that for `O=C=Nc1ccc(Br)cc1` was 83.1%; that for `COC(=O)CCC1=C(C)c2cc3[n-]c(cc4nc(cc5[n-]c(cc1n2)c(CCC(=O)OC)c5C)C=C4C)cc3C.[Cd+2]` was 81.6%. With `N#C[Se]CCN1C(=O)C2C(C1=O)[C@H]1C=C[C@@H]2S1` (stereo not given in full), the growth was -19.7% (active). Regarding `COC(=O)[C@H]1[C@@H](O)[C@@]2(O)c3c(OC)cc(OC)cc3O[C@@]2(c2ccc(OC)cc2)[C@@H]1c1ccccc1`, the growth was -16.5% (active).

For the molecule `O=[N+]([O-])c1ccc(N2CCOCC2)c2c1no[n+]2[O-]`, the growth was 2.62% (active). The result for `N#Cc1ncc(/N=C/c2ccc(N(CCCl)CCCl)cc2)s1` reads -2.43% (active); that for `CCCCCCCCCCCCCCCCCC1OC[C@@H](COC(=O)O[C@@H](C(=O)O[C@H]2C[C@@]3(O)[C@@H](OC(=O)c4ccccc4)[C@@H]4[C@]5(OC(C)=O)CO[C@@H]5C[C@H](O)[C@@]4(C)C(=O)[C@H](OC(C)=O)C(=C2C)C3(C)C)[C@@H](NC(=O)c2ccccc2)c2ccccc2)O1` (stereo not given in full), 21%. With `CC1=C(CCCNS(C)(=O)=O)C2=C(C)C3(CC3)[C@@](C)(O)C(=O)C2=C1`, the growth was -80.9% (active). As to `O=C(Cc1ccccc1)NC(O)C(Cl)(Cl)Cl` (stereo not given), the growth was 104%. The value for `COc1c(O)c2c3c(c1OC)-c1ccccc1CC3N(C)CC2` (stereo not given) was 120%; that for `COc1ccc(/C=C(\C)[N+](=O)[O-])cc1OC` was -77.3% (active). The result for `O=C(O)c1cccc(CCl)c1` reads 105%.

Take `CC1=CC(=Nc2ccc(N(CCCl)CCCl)cc2)C=C(C)C1=O`: the growth was -66.3% (active). The value for `N#C[Se]Cc1cc(-c2ccccc2)n(-c2ccc(S(N)(=O)=O)cc2)n1` was -66.1% (active). Regarding `CCOC(=O)N[C@H]1CCc2c(Br)c(OC)c(OC)c(OC)c2-c2ccc(SC)c(=O)cc21`, the growth is -14.7% (active). The value for `O=C(CBr)Nc1ccc(Cl)cc1` was 92.8%. For `N#C[S-].[Au+].c1ccc(CN2[CH-]N(Cc3ccccc3)C(c3ccccc3)=C2c2ccccc2)cc1`, the growth was -3.8% (active). The result for `COC(=O)N[C@H]1CCc2c(Br)c(OC)c(OC)c(OC)c2-c2ccc(SC)c(=O)cc21` reads -23.7% (active); that for `CC1(C)S[C@H]2CC[C@H]3OC(=O)[C@@H]1N23`, 95.7%; that for `ClCCN(CCCl)c1nc(Cl)c(C2CC(c3ccccc3)=NN2c2ccccc2)s1` (stereo not given), 75.4%. The value for `CN1CCN(c2ccc([N+](=O)[O-])c3no[n+]([O-])c23)CC1` was -70.3% (active); that for `CC1(C)CC(=O)CC(C)(C)N1N=O` was 124%; that for `C[C@@H]1C[C@@H]([C@H](O)CC2CC(=O)NC(=O)C2)C(=O)[C@@H](C)C1` was 9.5% (active). As to `COc1ccc2nc(NC(=O)COc3cc(/C=C\c4cc(OC)c(OC)c(OC)c4)ccc3OC)sc2c1`, the growth was -5.6% (active). The result for `CC1=C(CN)C2=C(C)C3(CC3)[C@@](C)(O)C(=O)C2=C1` reads 73.2%; that for `CCCCNCCc1ccccn1`, 117%. The result for `C[C@]12CC[C@@H]3c4ccc(OC(=O)Cc5ccc(N(CCCl)CCCl)cc5)cc4CC[C@H]3[C@@H]1CC[C@@H]2OC(=O)Cc1ccc(N(CCCl)CCCl)cc1` reads 104%; that for `c1ccc(CCN2CCCCC2Cc2ccccc2)cc1` (stereo not given), 103%; that for `CC1(C)C2CCC1(CS(=O)(=O)O)C(=O)C2` (stereo not given), 123%.

`C[N+]1(C)CCCC1c1cccnc1` (stereo not given): the growth was 101%. The value for `CCCCCCCCCCCCCCCC[n+]1ccccc1` was -33.2% (active) and -13.9% (active). The result for `N/C(=N/N=C/c1ccncc1)N[N+](=O)[O-]` reads 110%; that for `CCCCCCCCC(CO)NCCc1ccccc1` (stereo not given), 100%.

As to `O=C1C=C2C(=CCOC2O)O1` (stereo not given), the growth is -55.5% (active). The value for `Nc1ccc2c(c1)Cc1cc(Br)ccc1-2` was 85.2%.

On to `CC12CC[C@H](O)C=C1/C(=N/O)CC1C2CCC2(C)C1CC[C@@H]2O` (stereo not given in full), for which the growth is 100%. As for `CCOC(=O)c1c(C)n(Cc2ccccc2)c2cc(CN(C)C)c(O)cc12`, the growth is 73.9%.
